Laboratory results published in ChEMBL document CHEMBL1961873, “Compounds: GSK PKIS; Assays: Nanosyn kinase panel” (2012).

Key:
[1] = target: Serine/threonine-protein kinase 26 (Homo sapiens) (UniProt Q9P289); settings: at 1 µM;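 note: mean inhibition of MST4 kinase activity, reported from the GSK PKIS inhibitor-set screening panel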
[2] = target: Serine/threonine-protein kinase PAK 1 (Homo sapiens) (UniProt Q13153); settings: at 0.1 µM
[3] = target: Serine/threonine-protein kinase PAK 1 (Homo sapiens) (UniProt Q13153); settings: at 1 µM
[4] = target: Serine/threonine-protein kinase PAK 2 (Homo sapiens) (UniProt Q13177); settings: at 0.1 µM
Sequence of Serine/threonine-protein kinase PAK 2 (Homo sapiens) (Q13177 whole entry): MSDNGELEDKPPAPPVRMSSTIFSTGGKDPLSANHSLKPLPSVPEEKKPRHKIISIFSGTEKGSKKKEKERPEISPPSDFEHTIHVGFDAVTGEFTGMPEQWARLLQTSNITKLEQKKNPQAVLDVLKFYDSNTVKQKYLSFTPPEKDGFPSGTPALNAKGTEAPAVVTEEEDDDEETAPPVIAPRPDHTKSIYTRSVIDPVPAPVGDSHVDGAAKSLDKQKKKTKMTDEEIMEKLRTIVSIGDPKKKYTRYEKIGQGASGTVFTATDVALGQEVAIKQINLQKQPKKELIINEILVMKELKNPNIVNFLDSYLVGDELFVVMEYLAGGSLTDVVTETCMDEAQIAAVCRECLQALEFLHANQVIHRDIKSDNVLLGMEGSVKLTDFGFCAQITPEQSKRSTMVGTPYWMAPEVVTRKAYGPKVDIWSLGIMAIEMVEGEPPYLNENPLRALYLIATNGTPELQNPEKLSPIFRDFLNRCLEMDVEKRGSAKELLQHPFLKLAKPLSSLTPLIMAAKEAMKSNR

[5] = target: Serine/threonine-protein kinase PAK 2 (Homo sapiens) (UniProt Q13177); settings: at 1 µM
[6] = target: Serine/threonine-protein kinase PAK 3 (Homo sapiens) (UniProt O75914); settings: at 0.1 µM
Sequence of Serine/threonine-protein kinase PAK 3 (Homo sapiens) (O75914 whole entry, looked up): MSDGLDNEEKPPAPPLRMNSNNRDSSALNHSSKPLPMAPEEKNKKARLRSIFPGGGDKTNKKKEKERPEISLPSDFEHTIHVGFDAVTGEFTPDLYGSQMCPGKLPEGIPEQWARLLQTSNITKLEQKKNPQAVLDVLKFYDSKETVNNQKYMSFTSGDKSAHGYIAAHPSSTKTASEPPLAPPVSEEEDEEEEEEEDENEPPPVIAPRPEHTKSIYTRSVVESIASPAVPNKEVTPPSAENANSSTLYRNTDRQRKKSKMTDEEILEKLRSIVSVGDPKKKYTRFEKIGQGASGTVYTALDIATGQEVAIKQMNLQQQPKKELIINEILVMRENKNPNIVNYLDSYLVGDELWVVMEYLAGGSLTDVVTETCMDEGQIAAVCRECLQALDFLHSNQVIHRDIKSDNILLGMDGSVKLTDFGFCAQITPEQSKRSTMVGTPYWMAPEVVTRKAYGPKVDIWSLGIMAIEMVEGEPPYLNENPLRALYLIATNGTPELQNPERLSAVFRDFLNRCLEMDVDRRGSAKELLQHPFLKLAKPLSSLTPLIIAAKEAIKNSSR

[7] = target: Serine/threonine-protein kinase PAK 3 (Homo sapiens) (UniProt O75914); settings: at 1 µM
[8] = target: Serine/threonine-protein kinase PAK 5 (Homo sapiens) (UniProt Q9P286); settings: at 0.1 µM
Sequence of Serine/threonine-protein kinase PAK 5 (Homo sapiens) (Q9P286 whole entry, looked up): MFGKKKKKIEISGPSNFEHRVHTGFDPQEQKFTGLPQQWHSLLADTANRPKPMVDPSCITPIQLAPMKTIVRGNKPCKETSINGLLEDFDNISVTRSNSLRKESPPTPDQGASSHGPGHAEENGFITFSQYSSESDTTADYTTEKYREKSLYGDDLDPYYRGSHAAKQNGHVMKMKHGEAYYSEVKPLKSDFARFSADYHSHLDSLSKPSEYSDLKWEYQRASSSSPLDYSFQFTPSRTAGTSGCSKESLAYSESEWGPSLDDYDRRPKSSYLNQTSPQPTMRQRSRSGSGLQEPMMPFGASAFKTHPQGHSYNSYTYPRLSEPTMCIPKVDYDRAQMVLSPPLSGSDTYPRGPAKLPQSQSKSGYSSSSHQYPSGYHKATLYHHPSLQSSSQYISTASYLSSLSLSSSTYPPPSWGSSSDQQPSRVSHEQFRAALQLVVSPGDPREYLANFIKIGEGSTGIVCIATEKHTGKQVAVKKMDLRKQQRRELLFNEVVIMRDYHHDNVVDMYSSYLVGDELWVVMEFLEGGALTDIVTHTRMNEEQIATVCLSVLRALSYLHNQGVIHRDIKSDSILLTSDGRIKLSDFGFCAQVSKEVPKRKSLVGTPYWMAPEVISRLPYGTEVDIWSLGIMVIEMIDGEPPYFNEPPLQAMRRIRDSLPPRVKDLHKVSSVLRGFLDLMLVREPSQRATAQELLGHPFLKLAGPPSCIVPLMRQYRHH

[9] = target: Serine/threonine-protein kinase PAK 5 (Homo sapiens) (UniProt Q9P286); settings: at 1 µM
[10] = target: Serine/threonine-protein kinase PAK 6 (Homo sapiens) (UniProt Q9NQU5); settings: at 0.1 µM;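 note: mean PAK6 inhibition reported from the GSK PKIS screen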
Sequence of Serine/threonine-protein kinase PAK 6 (Homo sapiens) (Q9NQU5 whole entry, looked up): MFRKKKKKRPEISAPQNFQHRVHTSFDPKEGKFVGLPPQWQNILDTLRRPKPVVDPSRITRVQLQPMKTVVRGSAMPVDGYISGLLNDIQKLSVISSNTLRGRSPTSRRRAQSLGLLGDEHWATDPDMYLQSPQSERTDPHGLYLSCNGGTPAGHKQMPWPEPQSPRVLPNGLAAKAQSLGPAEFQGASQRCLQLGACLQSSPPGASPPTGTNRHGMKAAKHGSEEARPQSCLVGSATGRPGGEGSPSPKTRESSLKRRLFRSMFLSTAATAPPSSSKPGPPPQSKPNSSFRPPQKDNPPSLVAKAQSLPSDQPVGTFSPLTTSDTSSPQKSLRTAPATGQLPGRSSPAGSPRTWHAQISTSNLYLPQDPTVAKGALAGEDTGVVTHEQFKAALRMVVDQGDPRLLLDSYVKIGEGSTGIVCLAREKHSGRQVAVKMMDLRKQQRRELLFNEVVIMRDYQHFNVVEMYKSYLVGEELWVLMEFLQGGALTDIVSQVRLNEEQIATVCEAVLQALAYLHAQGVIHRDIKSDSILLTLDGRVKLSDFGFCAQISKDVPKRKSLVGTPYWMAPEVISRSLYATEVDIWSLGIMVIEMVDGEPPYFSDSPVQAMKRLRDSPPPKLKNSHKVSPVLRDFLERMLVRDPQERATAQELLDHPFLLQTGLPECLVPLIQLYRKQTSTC

Sequence of Serine/threonine-protein kinase 26 (Homo sapiens) (Q9P289 2-416 limits assumed): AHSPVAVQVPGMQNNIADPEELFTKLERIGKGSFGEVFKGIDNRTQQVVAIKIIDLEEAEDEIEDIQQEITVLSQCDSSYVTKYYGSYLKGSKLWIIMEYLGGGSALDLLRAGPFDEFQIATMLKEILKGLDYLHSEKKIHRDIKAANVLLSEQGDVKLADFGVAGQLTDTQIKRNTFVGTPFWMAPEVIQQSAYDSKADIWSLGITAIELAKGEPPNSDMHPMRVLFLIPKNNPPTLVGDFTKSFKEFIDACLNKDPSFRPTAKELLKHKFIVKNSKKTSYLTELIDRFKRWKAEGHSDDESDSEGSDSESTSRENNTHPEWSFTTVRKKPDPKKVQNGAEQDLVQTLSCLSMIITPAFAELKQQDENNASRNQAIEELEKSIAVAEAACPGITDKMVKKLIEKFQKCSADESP
Sequence of Serine/threonine-protein kinase PAK 1 (Homo sapiens) (Q13153 whole entry): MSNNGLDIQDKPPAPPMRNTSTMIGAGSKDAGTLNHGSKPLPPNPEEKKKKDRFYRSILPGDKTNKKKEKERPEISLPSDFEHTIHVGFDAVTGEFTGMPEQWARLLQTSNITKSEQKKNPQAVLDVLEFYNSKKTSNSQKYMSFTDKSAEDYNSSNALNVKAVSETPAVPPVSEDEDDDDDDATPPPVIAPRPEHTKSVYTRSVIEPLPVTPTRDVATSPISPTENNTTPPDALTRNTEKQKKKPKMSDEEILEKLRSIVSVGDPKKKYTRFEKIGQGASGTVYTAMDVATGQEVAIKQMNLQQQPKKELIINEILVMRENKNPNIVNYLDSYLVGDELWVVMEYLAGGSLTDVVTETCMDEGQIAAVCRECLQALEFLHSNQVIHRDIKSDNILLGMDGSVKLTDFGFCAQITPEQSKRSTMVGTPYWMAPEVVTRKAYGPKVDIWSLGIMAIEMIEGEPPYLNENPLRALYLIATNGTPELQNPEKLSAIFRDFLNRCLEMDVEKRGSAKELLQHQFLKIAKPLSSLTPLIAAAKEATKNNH

Structure (SMILES)	inhibition [1] [%]	inhibition [2] [%]	inhibition [3] [%]	inhibition [4] [%]	inhibition [5] [%]	inhibition [6] [%]	inhibition [7] [%]	inhibition [8] [%]	inhibition [9] [%]	inhibition [10] [%]
Nc1nonc1-c1nc2cnccc2n1C1CCCCC1	3.95	-0.52	-1.25	-2.06	-1.54	-3.57	-2.19	-7.66	-4.63	-0.28
CCn1c(-c2nonc2N)nc2c(C#CC(C)(C)O)nc(O[C@@H](CN)c3ccccc3)cc21	10.8	0.39	14	7.41	48.9	-0.59	15.6	49.1	62.2	59.9
COc1cccc(-n2ncc3c(N/N=C/c4ccncc4)ncnc32)c1	7.18	5.78	7.75	3.04	2.37	5.73	5.78	0.19	6.09	-2.81
CCn1c(-c2nonc2N)nc2c(C#CC(C)(C)O)ncc(OC[C@@H]3CCCN3)c21	-0.64	-0.64	7.58	1.99	16.6	0.61	4.06	12.6	49.8	19.1
Fc1ccc(-c2ncn(C3CCNCC3)c2-c2ccnc(Oc3ccccc3)n2)cc1	0.32	3.79	1.88	0.54	1.48	1.85	3.31	2.66	2.03	-8.85
NS(=O)(=O)c1ccc(-c2ccc3c(NC(=O)C4CC4)n[nH]c3c2)cc1	-2.58	6.54	2.13	1.52	2.07	2.48	4.17	1.07	2.99	7.47
Cc1cc(-c2ccco2)cc(C)c1/C=C/c1cncc(-c2nn[nH]n2)c1	11.6	1.26	2.13	-1.09	-0.44	0.76	0.92	-7.1	-2.25	5.79
CCn1c(-c2nonc2N)nc2c(C#CC(C)(C)O)ncc(OCC3CCNCC3)c21	3.31	5.46	7.18	2.42	12.7	5.37	7.15	48.8	76	19.2
NC(=O)c1sc(-n2cnc3cc(C(F)(F)F)ccc32)cc1OCc1ccccc1Br	3.19	1.15	2.03	-0.71	-1.57	1.59	0.61	1.54	0.39	3.56
COc1cc2c(cc1Nc1nc(Nc3ccsc3C(N)=O)c3cc[nH]c3n1)N(C(=O)CN(C)C)CCC2	0.17	-0.61	0.73	1.88	2.11	3.92	7.24	-1	-3.49	4.98
NS(=O)(=O)c1ccc(N/C=C2\C(=O)Nc3ccc4ncsc4c32)cc1	74.5	4.98	7.33	1.87	2.66	5.48	5.62	2.66	4.51	-9.73
CCn1c(-c2nonc2N)nc2c(C#CCN)ncc(OCCCN)c21	2.79	-1.61	2.32	-1.05	-1.34	-1.06	-0.65	3.08	3.52	17
COc1cc(C=NNc2ncnc3c2cnn3Cc2ccccc2)ccc1O	2.28	0.64	-2.75	-2.02	-0.63	-5.99	-4.57		-5.56	-0.81
COc1cccc(COc2cc(-n3cnc4ccccc43)sc2C(N)=O)c1	-1.08	0.1	2.97	0.38	0.1	0.88	1.18	-2.95	-5.64	1.2
